Measurements published in the supplement of paper PMC11732987, “Enantioselective OTUD7B fragment discovery through chemoproteomics screening and high-throughput optimisation” (Communications Chemistry, 2025).

How the values were obtained:
Assay in all cases: log2 ratio of Biotin-Ahx-Ub-VS probe labelling (fragment/DMSO); higher = less target engagement (more negative = stronger competition), active = hit call of the paper (q ≤ 0.05, log2 ratio ≤ -1)
Conditions in all cases: compound concentration: 200 uM; treatment time: 3 h
USP34 = USP34 (UniProt Q70CQ2)
Outline: (§1)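 HEK293T lysate, 495 µg per sample in Tris/CHAPS/IGEPAL buffer with protease inhibitors, was treated in triplicate with fragment at 200 µM or vehicle for 3 h and then with Biotin-Ahx-Ub-VS at 0.5 µM final for 1 h. Labelled DUBs were NeutrAvidin-enriched, digested with LysC and trypsin, and run by diaPASEF LC-MS/MS. Spectronaut label-free quantities were global-median-normalised, and values are average log2 fragment/vehicle ratios by unpaired t-test on proteins with ≥2 unique peptides.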

USP36 = molecular target: T1, USP36 (UniProt Q9P275)
T1 sequence (whole entry): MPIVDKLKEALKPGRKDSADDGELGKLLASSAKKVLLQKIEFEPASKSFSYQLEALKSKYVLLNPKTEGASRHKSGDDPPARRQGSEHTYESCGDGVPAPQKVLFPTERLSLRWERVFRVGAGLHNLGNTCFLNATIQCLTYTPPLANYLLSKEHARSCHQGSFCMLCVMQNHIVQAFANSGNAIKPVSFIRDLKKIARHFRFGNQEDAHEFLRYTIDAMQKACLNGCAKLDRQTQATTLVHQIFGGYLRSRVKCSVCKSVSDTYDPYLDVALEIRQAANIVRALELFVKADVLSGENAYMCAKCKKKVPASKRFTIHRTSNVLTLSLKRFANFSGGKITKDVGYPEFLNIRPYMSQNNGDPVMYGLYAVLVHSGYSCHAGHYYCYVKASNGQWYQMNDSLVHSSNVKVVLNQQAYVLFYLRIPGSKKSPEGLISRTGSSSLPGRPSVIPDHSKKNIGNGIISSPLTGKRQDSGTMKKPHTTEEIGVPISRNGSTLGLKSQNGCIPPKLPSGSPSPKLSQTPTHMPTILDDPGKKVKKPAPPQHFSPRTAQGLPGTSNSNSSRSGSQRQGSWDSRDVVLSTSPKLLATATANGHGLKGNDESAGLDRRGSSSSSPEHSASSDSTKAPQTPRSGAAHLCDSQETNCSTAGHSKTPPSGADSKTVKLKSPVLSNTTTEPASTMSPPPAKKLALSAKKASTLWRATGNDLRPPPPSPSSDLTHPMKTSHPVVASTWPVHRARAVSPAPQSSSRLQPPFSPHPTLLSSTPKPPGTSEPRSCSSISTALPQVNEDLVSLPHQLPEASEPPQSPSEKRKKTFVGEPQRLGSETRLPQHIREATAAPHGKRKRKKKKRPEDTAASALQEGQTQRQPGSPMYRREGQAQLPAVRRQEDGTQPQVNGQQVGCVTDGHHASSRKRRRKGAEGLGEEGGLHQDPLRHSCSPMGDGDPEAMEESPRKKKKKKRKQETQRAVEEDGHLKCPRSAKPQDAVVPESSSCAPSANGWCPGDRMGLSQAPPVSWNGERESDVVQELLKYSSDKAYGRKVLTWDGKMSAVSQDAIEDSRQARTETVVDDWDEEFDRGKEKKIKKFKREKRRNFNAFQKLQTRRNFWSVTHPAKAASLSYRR
Outline: as §1

USP38 = molecular target: T2, USP38 (UniProt Q8NB14)
T2 sequence (whole entry): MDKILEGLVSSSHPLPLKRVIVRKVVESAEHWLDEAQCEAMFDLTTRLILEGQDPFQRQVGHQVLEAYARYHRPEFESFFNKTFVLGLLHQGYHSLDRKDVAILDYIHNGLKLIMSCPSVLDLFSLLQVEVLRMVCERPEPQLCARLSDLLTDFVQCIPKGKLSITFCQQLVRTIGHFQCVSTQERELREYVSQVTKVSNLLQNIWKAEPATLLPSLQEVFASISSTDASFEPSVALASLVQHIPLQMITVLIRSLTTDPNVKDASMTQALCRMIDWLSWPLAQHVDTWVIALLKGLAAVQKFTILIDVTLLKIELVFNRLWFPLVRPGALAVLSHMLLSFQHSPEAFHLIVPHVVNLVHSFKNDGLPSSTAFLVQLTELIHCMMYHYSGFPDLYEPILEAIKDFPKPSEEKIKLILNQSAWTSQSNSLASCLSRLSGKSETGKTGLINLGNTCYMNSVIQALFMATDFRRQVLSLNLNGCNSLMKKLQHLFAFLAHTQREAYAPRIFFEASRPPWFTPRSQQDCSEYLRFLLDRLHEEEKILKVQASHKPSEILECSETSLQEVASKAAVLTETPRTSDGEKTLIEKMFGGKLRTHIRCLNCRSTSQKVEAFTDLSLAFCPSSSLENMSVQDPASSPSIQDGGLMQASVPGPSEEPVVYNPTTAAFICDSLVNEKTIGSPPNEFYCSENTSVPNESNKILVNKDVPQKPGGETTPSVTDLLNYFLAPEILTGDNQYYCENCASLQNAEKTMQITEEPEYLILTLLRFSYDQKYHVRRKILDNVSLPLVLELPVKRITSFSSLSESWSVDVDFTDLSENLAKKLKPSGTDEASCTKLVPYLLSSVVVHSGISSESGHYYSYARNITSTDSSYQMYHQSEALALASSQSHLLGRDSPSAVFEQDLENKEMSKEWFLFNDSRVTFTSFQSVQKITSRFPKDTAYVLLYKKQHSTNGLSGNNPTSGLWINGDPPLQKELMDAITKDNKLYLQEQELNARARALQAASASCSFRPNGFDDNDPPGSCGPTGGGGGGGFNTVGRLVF
Outline: as §1

USP39 = molecular target: T3, USP39 (UniProt Q53GS9)
T3 sequence (whole entry): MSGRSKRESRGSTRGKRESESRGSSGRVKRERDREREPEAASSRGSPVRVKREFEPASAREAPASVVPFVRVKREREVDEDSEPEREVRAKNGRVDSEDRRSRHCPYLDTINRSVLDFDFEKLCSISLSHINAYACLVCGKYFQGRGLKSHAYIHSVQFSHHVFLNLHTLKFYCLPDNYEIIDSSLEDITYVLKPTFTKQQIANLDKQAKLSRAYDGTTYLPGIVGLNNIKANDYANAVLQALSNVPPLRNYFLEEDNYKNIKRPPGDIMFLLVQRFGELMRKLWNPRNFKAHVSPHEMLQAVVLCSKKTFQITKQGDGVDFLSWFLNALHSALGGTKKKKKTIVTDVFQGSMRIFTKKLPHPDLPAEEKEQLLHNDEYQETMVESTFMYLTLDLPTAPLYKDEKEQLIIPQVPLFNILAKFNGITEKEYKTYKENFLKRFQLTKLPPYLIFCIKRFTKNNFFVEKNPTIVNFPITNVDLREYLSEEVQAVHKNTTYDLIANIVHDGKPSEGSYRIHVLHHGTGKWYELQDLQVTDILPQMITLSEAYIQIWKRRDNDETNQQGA
Outline: as §1

USP4 = molecular target: T4, USP4 (UniProt Q13107)
T4 sequence (whole entry): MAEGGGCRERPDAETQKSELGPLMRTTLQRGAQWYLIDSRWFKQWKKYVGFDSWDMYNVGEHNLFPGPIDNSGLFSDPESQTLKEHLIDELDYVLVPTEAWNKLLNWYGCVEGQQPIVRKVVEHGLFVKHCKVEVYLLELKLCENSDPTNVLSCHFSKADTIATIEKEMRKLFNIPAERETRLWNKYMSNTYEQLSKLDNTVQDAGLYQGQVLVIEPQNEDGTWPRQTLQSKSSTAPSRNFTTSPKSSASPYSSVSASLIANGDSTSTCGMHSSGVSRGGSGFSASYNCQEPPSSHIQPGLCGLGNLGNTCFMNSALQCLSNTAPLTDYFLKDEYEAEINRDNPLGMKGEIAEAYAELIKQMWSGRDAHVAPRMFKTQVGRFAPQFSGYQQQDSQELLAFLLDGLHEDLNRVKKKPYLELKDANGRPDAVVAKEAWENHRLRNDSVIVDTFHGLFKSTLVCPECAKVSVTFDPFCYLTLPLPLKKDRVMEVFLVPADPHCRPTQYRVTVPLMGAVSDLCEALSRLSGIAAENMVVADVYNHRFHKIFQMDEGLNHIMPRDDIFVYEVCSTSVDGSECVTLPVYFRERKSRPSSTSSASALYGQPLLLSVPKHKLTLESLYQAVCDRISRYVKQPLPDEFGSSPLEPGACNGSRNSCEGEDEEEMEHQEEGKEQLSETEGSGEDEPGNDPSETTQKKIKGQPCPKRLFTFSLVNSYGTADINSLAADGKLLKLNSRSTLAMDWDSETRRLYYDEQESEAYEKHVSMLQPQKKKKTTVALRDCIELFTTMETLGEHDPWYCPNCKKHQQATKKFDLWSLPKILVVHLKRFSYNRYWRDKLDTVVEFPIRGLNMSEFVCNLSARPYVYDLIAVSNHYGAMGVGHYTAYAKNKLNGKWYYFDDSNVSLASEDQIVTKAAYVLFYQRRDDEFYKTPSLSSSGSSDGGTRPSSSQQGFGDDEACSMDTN
Outline: as §1

Measured: log2 ratio of Biotin-Ahx-Ub-VS probe labelling

Sequence of USP34 (Q70CQ2 whole entry, the tested form may be a part): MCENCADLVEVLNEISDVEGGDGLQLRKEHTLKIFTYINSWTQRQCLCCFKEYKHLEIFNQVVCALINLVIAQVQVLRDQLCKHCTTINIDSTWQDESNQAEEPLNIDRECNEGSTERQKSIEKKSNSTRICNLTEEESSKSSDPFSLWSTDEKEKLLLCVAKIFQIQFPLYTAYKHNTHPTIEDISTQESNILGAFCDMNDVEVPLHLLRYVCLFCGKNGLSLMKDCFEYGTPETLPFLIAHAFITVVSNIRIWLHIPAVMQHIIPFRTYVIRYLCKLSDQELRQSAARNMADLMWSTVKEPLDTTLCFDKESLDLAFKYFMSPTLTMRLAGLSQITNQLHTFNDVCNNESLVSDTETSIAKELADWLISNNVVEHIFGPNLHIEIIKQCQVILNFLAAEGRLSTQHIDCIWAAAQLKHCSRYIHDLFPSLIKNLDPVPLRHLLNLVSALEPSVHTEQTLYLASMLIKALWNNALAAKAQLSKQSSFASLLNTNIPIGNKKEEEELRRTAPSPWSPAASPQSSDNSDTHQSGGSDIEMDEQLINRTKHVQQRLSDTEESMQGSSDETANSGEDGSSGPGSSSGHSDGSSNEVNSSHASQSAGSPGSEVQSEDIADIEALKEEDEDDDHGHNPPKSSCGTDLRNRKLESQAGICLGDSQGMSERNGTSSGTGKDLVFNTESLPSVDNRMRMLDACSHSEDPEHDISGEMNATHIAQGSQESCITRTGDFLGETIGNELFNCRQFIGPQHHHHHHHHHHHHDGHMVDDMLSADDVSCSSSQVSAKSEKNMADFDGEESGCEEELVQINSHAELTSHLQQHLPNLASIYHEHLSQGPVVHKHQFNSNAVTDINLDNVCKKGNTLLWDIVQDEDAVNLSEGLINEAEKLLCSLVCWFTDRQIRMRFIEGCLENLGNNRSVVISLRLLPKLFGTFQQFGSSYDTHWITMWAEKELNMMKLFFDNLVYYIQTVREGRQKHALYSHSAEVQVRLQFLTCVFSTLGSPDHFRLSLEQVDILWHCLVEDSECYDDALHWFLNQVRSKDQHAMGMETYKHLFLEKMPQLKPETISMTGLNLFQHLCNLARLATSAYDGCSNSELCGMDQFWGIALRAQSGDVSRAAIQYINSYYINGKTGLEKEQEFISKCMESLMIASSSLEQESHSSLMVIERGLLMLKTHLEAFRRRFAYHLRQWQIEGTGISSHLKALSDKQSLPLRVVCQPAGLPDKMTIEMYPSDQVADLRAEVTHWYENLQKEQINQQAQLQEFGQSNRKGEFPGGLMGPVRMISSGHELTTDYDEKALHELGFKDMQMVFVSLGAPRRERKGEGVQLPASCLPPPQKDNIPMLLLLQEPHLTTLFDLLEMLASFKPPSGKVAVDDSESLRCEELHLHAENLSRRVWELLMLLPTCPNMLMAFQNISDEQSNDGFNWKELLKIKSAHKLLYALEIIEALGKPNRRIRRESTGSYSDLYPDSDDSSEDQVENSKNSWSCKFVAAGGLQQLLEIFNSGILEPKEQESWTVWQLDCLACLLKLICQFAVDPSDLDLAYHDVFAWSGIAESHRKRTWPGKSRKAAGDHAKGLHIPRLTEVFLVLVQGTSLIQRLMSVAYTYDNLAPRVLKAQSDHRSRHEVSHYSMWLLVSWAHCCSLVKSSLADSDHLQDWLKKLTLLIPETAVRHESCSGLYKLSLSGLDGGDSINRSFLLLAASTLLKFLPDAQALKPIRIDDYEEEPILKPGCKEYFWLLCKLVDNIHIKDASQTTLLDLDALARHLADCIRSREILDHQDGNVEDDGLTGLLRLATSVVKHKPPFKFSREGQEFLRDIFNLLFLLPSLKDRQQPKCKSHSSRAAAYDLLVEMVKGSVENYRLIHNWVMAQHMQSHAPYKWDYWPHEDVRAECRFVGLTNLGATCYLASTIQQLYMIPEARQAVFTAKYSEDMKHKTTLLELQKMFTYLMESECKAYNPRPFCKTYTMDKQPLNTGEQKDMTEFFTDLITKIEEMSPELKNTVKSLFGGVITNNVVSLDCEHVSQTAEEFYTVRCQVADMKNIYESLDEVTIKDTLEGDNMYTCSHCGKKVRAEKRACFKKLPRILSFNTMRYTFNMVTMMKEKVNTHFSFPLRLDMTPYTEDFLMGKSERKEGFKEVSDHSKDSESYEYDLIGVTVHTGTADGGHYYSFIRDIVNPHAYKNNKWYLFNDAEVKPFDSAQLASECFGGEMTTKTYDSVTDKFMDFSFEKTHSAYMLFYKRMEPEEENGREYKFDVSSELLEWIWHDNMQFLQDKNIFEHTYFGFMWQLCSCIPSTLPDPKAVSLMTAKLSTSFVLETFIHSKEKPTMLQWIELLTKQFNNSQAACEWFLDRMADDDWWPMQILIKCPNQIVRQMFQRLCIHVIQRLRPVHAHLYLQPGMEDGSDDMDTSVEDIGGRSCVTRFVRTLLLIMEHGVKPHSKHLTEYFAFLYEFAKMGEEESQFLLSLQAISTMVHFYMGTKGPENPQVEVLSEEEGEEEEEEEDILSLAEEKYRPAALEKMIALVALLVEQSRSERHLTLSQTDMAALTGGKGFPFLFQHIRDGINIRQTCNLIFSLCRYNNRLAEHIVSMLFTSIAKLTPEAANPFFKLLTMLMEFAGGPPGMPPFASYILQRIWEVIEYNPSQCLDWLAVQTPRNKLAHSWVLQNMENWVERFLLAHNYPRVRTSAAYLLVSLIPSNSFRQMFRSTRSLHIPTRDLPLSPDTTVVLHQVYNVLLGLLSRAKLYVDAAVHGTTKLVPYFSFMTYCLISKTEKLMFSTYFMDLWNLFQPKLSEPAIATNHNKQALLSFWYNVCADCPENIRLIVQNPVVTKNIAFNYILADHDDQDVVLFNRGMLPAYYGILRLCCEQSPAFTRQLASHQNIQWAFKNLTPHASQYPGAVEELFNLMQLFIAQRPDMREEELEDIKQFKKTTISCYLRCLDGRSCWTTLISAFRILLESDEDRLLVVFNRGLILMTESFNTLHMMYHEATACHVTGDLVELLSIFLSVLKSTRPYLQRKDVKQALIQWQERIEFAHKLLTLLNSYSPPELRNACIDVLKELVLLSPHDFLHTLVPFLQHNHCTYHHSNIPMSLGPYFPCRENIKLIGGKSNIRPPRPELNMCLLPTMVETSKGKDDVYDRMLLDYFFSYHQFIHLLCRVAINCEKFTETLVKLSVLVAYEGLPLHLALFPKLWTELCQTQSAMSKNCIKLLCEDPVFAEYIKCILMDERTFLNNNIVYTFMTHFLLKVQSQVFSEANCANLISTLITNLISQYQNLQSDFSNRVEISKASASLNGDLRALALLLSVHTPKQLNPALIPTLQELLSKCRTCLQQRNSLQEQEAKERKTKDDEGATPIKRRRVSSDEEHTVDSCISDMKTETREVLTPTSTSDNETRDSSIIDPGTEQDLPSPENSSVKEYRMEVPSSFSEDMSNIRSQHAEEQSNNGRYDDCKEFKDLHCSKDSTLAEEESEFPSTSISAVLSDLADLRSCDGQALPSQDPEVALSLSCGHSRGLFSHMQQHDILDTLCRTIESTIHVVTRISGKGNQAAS

O=C(CCl)NCc1cccc(N2CCCC2=O)c1
inactive: USP34 -0.203 | USP36 -0.212 | USP38 -0.128 | USP39 -0.0958 | USP4 0.0693
